Bioassay records: PubChem, several laboratories
Rows were chosen to be rich in hits. Some 4% of all compounds tested hit in one or more screens of this group.
MITF TRPM1 inh = reduces MITF-dependent TRPM1 promoter luciferase signal. SK-MEL-5 TRPM1 promoter luciferase, 24 h. inhibition, % at 12.5 µM. actives 0.83% (n = 330,000);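 active = mean inhibition across replicates of 60% or more, whatever share of single replicates reaches that level; inconclusive = some that reach 60%, reason not given; inactive = mean inhibition across replicates below 60%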
Peg3 prom inh = inhibitors of Peg3 promoter. HeLa PEG-Prom luciferase reporter, luminescence, overnight. inhibition, % at 20 µM. actives 1.7% (n = 360,000). AID 588405;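 active = inhibition of at least 50% at 20 µM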
EBV LMP1 NFkB = inhibitors of Epstein-Barr LMP1-induced NF-kappaB reporter; LMP1-induced NF-kappaB luciferase reporter cells, luminescence; inhibition, % at 12.5 µM; actives 0.69% (n = 350,000); AID 504558; in the data active = inhibition above about 41%; inconclusive = no clear call, values can overlap the other calls;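 also: 0% = neutral control wells and 100% = reference inhibitor control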
TROY NFkB inh = inhibitors of TROY-dependent NF-kB signaling | actives 0.98% (n = 360,000) | inhibition, % at 10 µM | Q293 LMP1-TROYcd NF-kB luciferase reporter, 4 h;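 active = compounds whose plate-normalised and pattern-corrected inhibition of the luciferase reporter signal at the single screening dose is 50% or more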
HIF-2a block = HIF-2a inhibition | 786-0 RCC cells HIF-2a reporter, luciferase luminescence, overnight | inhibition, % at 18.8 µM | actives 0.72% (n = 360,000);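 active = inhibition of the luminescence signal of 40% or more relative to plate controls, in a single-dose primary screen at 18.75 µM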
TWEAK-Fn14 inh = TWEAK-Fn14 signaling inhibition | TWEAK-stimulated Fn14 reporter cells, luciferase luminescence, 8 h | inhibition, % at 10 µM | actives 2% (n = 360,000) | AID 1159606; in the data active = inhibition above about 50%
An asterisk follows results filed as active; u = inconclusive; x = no result given.

SMILES	MITF TRPM1 inh	Peg3 prom inh	EBV LMP1 NFkB	TROY NFkB inh	HIF-2a block	TWEAK-Fn14 inh
COc1ccc(-c2csc(N3C(=O)CNC3=S)n2)cc1	2	-198	-4	21	-120	61*
O=C(Nc1cccc(Cl)c1)c1ccc(S(=O)(=O)NCC2CCCO2)cc1 (stereo not given)	4	0	2	4	1	63*
CCCCOc1ccc(C(=O)Nc2ccc(N3CCN(C(=O)C(C)C)CC3)cc2)cc1	41	0	12	23	13	59*
O=C1C(=Cc2ccncc2)CCCc2ccccc21	x	17	7	-6	12	12
COc1ccc(C2C(C)C3(O)CC(C#N)(C(=O)N3)C2(C#N)C#N)cc1 (stereo not given)	8	1	0	-4	8	26
Cc1cc(C)c(C)c(S(=O)(=O)N2CCN(c3ncnc4ccccc34)CC2)c1C	45	43	23	58*	10	93*
Nc1nc2ccccc2n1C(=O)c1cccs1	-64	-210	-4	-20	-197	39
Cc1nc(Oc2ccc(S(=O)(=O)N3CCOCC3)cc2Cl)c2c3c(sc2n1)CCCC3	8	28	9	29	28	60*
CC1=C(C)CC(C(=O)NCc2ccccc2F)C(C(=O)O)C1 (stereo not given)	-4	5	-2	7	14	8
COc1ccc(CCNC(=O)COC(=O)C23CC4CC(CC(Br)(C4)C2)C3)cc1	-3	11	-2	11	7	70*
COCC(=O)N1CCC(Oc2ccc(C(=O)N3C[C@@H]4CCC[C@H]3C4)cc2)CC1	3	-11	3	-1	-14	12
O=C(O)CSc1cc(NS(=O)(=O)c2ccc(Cl)cc2)c2ccccc2c1O	36	30	9	46	17	94*
Cc1ccc2nc(NNC(=O)c3ccc(S(=O)(=O)N4CCc5ccccc5C4)cc3)sc2c1	78*	44	59*	-8	18	14
Cc1ccc(C)c2c1[nH]c1ccc([N+](=O)[O-])cc12	14	-5	6	-4	-26	-32
COc1ccc(CNCC(O)(c2ccc(F)cc2)c2ccc(F)cc2)cc1OC	x	-4	8	5	17	15
O=C(N/N=C/c1cccnc1)c1cc(-c2cccs2)nc2ccccc12	-9	-6	58*	-1	-11	-11
O=C(O)c1cccc(Sc2cc(Cl)ccc2C(=O)O)c1	4	-20	0	-9	7	5
CCCCNC(=O)C1C(c2ccc(OC)cc2)=Nc2ccccc2N1C(=O)c1ccncc1 (stereo not given)	x	x	x	x	-44	x
Cc1[nH]c2ccccc2c1C(=O)CCl	u	93*	-3	-1	19	58*
CCn1c2ccccc2c2cc(/C=N/n3cnnc3)ccc21	-5	38	83*	46	23	-45
O=C(O)C1CC=CCC1C(=O)Nc1ccc2c(c1)OCCO2 (stereo not given)	-14	-55	3	59*	-4	79*
CCCNCC1C(Oc2ccc(Cl)cc2Cl)C(=O)N1c1cccc(C)c1C (stereo not given)	11	62*	-6	-6	6	0
CCCc1cc(=O)[nH]c(SCC(=O)Nc2cc(C)on2)n1	7	1	-4	-11	12	0
CC(=O)N(C)c1ccc(N=Nc2ccc3ncccc3c2)cc1	-12	-108	3	13	-79	62*
COc1ccc(C2CC3(O)CC(C#N)(C(=O)N3)C2(C#N)C#N)cc1 (stereo not given)	2	10	-4	82*	16	91*
CCN(CC(=O)Nc1ccc(NC(C)=O)cc1)C(=O)c1ccc(COc2ccccc2)o1	x	0	7	21	13	-1
CN(CC(=O)NNC(=O)Cc1ccccc1F)S(=O)(=O)c1ccc(Cl)cc1	8	-6	1	16	14	-6
NCC12CC3CC(C1)CC(c1ccc(Cl)cc1)(C3)C2	23	108*	-77	-20	13	-20
CCCn1cnnc1CNC(=O)[C@H]1O[C@@H](n2ccc(=O)[nH]c2=O)[C@H](O)[C@@H]1O	x	14	x	-10	8	15
COc1ccc(N/C(N)=N/c2nc(C)cc(=O)[nH]2)cc1	8	15	86*	-7	9	-10
